Measurements published in PubChem BioAssay AID1159580 (chemical genetic matrix, 2015).
The whole screen tested about 5,500 compounds, of which about 2,000 (36%) were called active. Roughly 18% stayed inconclusive and do not appear here. The list shows a part of the results. Unmarked numbers belong to inactive results. Cut-off read from the data, not from the text of the source: active = normalized growth mostly below about 0.91 (no sharp cut-off); inconclusive = no clear call, values can overlap the other calls; inactive = mostly above about 0.92.

Assay: chemical genetic growth profiling, strain panel (AID 1159580);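 note: tested at 20 µM; growth read once vehicle control cultures reached saturation at 30 °C; 1 = growth at the plate median or of vehicle wells; lower values mean less growth of the strain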
Conditions: growth OD

Compound: COc1ccc(CC(=O)c2ccc(O)cc2O)cc1
- normalized growth (S. cerevisiae deletion strains, locus YKL068W, stronger effect = lower value): 0.98
- normalized growth (S. cerevisiae deletion strains, locus YKL085W, strain MDH1 (second series), stronger effect = lower value): 0.992
- normalized growth (S. cerevisiae deletion strains, locus YKL085W, strain MDH1, stronger effect = lower value): 0.992
- normalized growth (S. cerevisiae deletion strains, locus YKL160W, strain elf1, stronger effect = lower value): 0.938
- normalized growth (S. cerevisiae deletion strains, locus YKL190W, strain CNB1, stronger effect = lower value): 0.975
- normalized growth (S. cerevisiae deletion strains, locus YKR001C, strain vps1, stronger effect = lower value): 0.766 (active)
- normalized growth (S. cerevisiae deletion strains, locus YKR026C, strain gcn3, stronger effect = lower value): 0.988
- normalized growth (S. cerevisiae deletion strains, locus YKR091W, strain srl3, stronger effect = lower value): 0.988
- normalized growth (S. cerevisiae deletion strains, locus YLL001W, strain dnm1, stronger effect = lower value): 0.944
- normalized growth (S. cerevisiae deletion strains, locus YLL026W, stronger effect = lower value): 0.993
- normalized growth (S. cerevisiae deletion strains, locus YLL041C, strain sdh2, stronger effect = lower value): 0.99
- normalized growth (S. cerevisiae deletion strains, locus YLR027C, strain aat2, stronger effect = lower value): 0.997
- normalized growth (S. cerevisiae deletion strains, locus YLR039C, strain RIC1, stronger effect = lower value): 0.686
- normalized growth (S. cerevisiae deletion strains, locus YLR058C, strain SHM2, stronger effect = lower value): 0.946
- normalized growth (S. cerevisiae deletion strains, locus YLR102C, strain apc9, stronger effect = lower value): 0.966
- normalized growth (S. cerevisiae deletion strains, locus YLR113W, strain HOG1, stronger effect = lower value): 0.938
- normalized growth (S. cerevisiae deletion strains, locus YLR221C, strain rsa3, stronger effect = lower value): 0.955
- normalized growth (S. cerevisiae deletion strains, locus YLR258W, strain gsy2, stronger effect = lower value): 0.984
- normalized growth (S. cerevisiae deletion strains, locus YLR262C, strain YPT6 (second series), stronger effect = lower value): 0.768 (active)
- normalized growth (S. cerevisiae deletion strains, locus YLR262C, strain YPT6, stronger effect = lower value): 0.669
- normalized growth (S. cerevisiae deletion strains, locus YLR268W, strain sec22, stronger effect = lower value): 0.931
- normalized growth (S. cerevisiae deletion strains, locus YLR320W, strain mms22, stronger effect = lower value): 0.895
- normalized growth (S. cerevisiae deletion strains, locus YLR330W, strain CHS5, stronger effect = lower value): 0.923
- normalized growth (S. cerevisiae deletion strains, locus YLR342W, strain FKS1 (second series), stronger effect = lower value): 0.864
- normalized growth (S. cerevisiae deletion strains, locus YLR342W, strain FKS1, stronger effect = lower value): 0.972
- normalized growth (S. cerevisiae deletion strains, locus YLR357W, strain rsc2, stronger effect = lower value): 1.01
- normalized growth (S. cerevisiae deletion strains, locus YLR370C, strain arc18, stronger effect = lower value): 0.978
- normalized growth (S. cerevisiae deletion strains, locus YLR371W, strain rom2, stronger effect = lower value): 0.86 (active)
- normalized growth (S. cerevisiae deletion strains, locus YLR384C, strain iki3, stronger effect = lower value): 0.999
- normalized growth (S. cerevisiae deletion strains, locus YLR418C, strain cdc73, stronger effect = lower value): 0.744 (active)
- normalized growth (S. cerevisiae deletion strains, locus YML016C, strain PPZ1, stronger effect = lower value): 0.976
- normalized growth (S. cerevisiae deletion strains, locus YML032C, strain rad52, stronger effect = lower value): 0.938
- normalized growth (S. cerevisiae deletion strains, locus YML120C, strain ndi1, stronger effect = lower value): 0.988
- normalized growth (S. cerevisiae deletion strains, locus YML124C, strain tub3, stronger effect = lower value): 0.981
- normalized growth (S. cerevisiae deletion strains, locus YMR058W, strain fet3, stronger effect = lower value): 0.969
- normalized growth (S. cerevisiae deletion strains, locus YMR078C, strain ctf18, stronger effect = lower value): 0.956
- normalized growth (S. cerevisiae deletion strains, locus YMR125W, strain sto1, stronger effect = lower value): 0.997
- normalized growth (S. cerevisiae deletion strains, locus YMR129W, stronger effect = lower value): 0.993
- normalized growth (S. cerevisiae deletion strains, locus YMR205C, strain PFK2, stronger effect = lower value): 0.92
- normalized growth (S. cerevisiae deletion strains, locus YMR223W, strain ubp8, stronger effect = lower value): 0.952
- normalized growth (S. cerevisiae deletion strains, locus YMR231W, strain pep5, stronger effect = lower value): 0.968
- normalized growth (S. cerevisiae deletion strains, locus YMR307W, strain GAS1, stronger effect = lower value): 0.688
- normalized growth (S. cerevisiae deletion strains, locus YNL067W, strain RPL9B, stronger effect = lower value): 0.945
- normalized growth (S. cerevisiae deletion strains, locus YNL071W, strain lat1, stronger effect = lower value): 0.851 (active)
- normalized growth (S. cerevisiae deletion strains, locus YNL128W, strain TEP1, stronger effect = lower value): 0.98
- normalized growth (S. cerevisiae deletion strains, locus YNL153C, strain GIM3, stronger effect = lower value): 0.978
- normalized growth (S. cerevisiae deletion strains, locus YNL183C, strain NPR1, stronger effect = lower value): 0.91
- normalized growth (S. cerevisiae deletion strains, locus YNL209W, strain ssb2, stronger effect = lower value): 0.998
- normalized growth (S. cerevisiae deletion strains, locus YNL233W, strain BNI4, stronger effect = lower value): 0.935
- normalized growth (S. cerevisiae deletion strains, locus YNL248C, strain rpa49, stronger effect = lower value): 0.987
- normalized growth (S. cerevisiae deletion strains, locus YNL250W, strain rad50, stronger effect = lower value): 1.02
- normalized growth (S. cerevisiae deletion strains, locus YNL271C, strain bni1, stronger effect = lower value): 0.964
- normalized growth (S. cerevisiae deletion strains, locus YNL298W, strain CLA4, stronger effect = lower value): 0.949
- normalized growth (S. cerevisiae deletion strains, locus YNL307C, strain MCK1, stronger effect = lower value): 0.699 (active)
- normalized growth (S. cerevisiae deletion strains, locus YNL322C, strain KRE1 (second series), stronger effect = lower value): 0.971
- normalized growth (S. cerevisiae deletion strains, locus YNL322C, strain KRE1, stronger effect = lower value): 0.952
- normalized growth (S. cerevisiae deletion strains, locus YNR049C, strain mso1, stronger effect = lower value): 0.986
- normalized growth (S. cerevisiae deletion strains, locus YNR052C, strain pop2, stronger effect = lower value): 0.973
- normalized growth (S. cerevisiae deletion strains, locus YOL012C, strain htz1): 1.38
- normalized growth (S. cerevisiae deletion strains, locus YOL147C, strain pex11, stronger effect = lower value): 0.908 (active)
- normalized growth (S. cerevisiae deletion strains, locus YOR001W, strain rrp6, stronger effect = lower value): 0.998
- normalized growth (S. cerevisiae deletion strains, locus YOR061W, strain CKA2, stronger effect = lower value): 0.983
- normalized growth (S. cerevisiae deletion strains, locus YOR069W, strain VPS5, stronger effect = lower value): 0.965
- normalized growth (S. cerevisiae deletion strains, locus YOR070C, strain gyp1, stronger effect = lower value): 0.962
- normalized growth (S. cerevisiae deletion strains, locus YOR080W, strain dia2, stronger effect = lower value): 0.999
- normalized growth (S. cerevisiae deletion strains, locus YOR083W, strain WHI5, stronger effect = lower value): 0.946
- normalized growth (S. cerevisiae deletion strains, locus YOR106W, strain vam3, stronger effect = lower value): 0.952
- normalized growth (S. cerevisiae deletion strains, locus YOR136W, strain idh2, stronger effect = lower value): 0.972
- normalized growth (S. cerevisiae deletion strains, locus YOR144C, strain elg1, stronger effect = lower value): 0.966
- normalized growth (S. cerevisiae deletion strains, locus YOR184W, strain ser1, stronger effect = lower value): 0.831 (active)
- normalized growth (S. cerevisiae deletion strains, locus YOR231W, strain MKK1, stronger effect = lower value): 0.953
- normalized growth (S. cerevisiae deletion strains, locus YOR265W, strain rbl2, stronger effect = lower value): 0.974
- normalized growth (S. cerevisiae deletion strains, locus YOR270C, strain vph1, stronger effect = lower value): 0.84
- normalized growth (S. cerevisiae deletion strains, locus YOR290C, strain snf2, stronger effect = lower value): 0.929
- normalized growth (S. cerevisiae deletion strains, locus YOR316C, strain cot1, stronger effect = lower value): 0.966
- normalized growth (S. cerevisiae deletion strains, locus YPL051W, strain arl3, stronger effect = lower value): 0.885 (active)
- normalized growth (S. cerevisiae deletion strains, locus YPL078C, strain atp4, stronger effect = lower value): 0.911
- normalized growth (S. cerevisiae deletion strains, locus YPL106C, strain sse1, stronger effect = lower value): 1.02
- normalized growth (S. cerevisiae deletion strains, locus YPL240C, strain hsp82, stronger effect = lower value): 0.978
- normalized growth (S. cerevisiae deletion strains, locus YPL256C, strain CLN2, stronger effect = lower value): 0.969
- normalized growth (S. cerevisiae deletion strains, locus YPR119W, strain clb2, stronger effect = lower value): 0.975
- normalized growth (S. cerevisiae deletion strains, locus YPR141C, strain kar3, stronger effect = lower value): 0.983
- normalized growth (S. cerevisiae deletion strains, locus YPR163C, strain tif3, stronger effect = lower value): 0.752 (active)
- normalized growth (S. cerevisiae deletion strains, locus YPR167C, strain met16, stronger effect = lower value): 0.97
- normalized growth (S. cerevisiae deletion strains, strain wtn01, stronger effect = lower value): 0.919
- normalized growth (S. cerevisiae strains, strain wild type, stronger effect = lower value): 0.95
